Results filed as inconclusive are left out. Where a call stands in place of a potency, no number is given. Activity calls are given as the source filed them. Unless noted, calls come from the whole dose curve; as a rule, active = well fitted curve in the direction sought with a large enough effect; inconclusive = small, poorly fitted or top-dose-only effect, or another doubt; inactive = no such curve, though single readings can be large; an effect the other way counts as inactive or inconclusive.
Assays:
[1] = biological target: Mitogen-activated protein kinase 10 (Mus musculus) (UniProt Q61831); experiment: JNK3 AlphaScreen Assay (AID 530; active = well fitted curve in either direction with a large enough effect, not every such curve was filed as active;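 note: kinase came from lysate of stimulated human HepG2 cells; signal reports phosphorylation of biotinylated GST-cJun 1-79 at Ser73 with 10 µM ATP; series mostly up to about 57 µM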)
Method in brief: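 Room-temperature AlphaScreen kinase assay; pre-activated HepG2 lysate as JNK3 source, biotin-GST-cJun(1-79) substrate, 10 uM ATP, compound 15 min preincubation.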

[2] = biological target: Cytochrome P450 3A4 (Homo sapiens) (UniProt P08684); experiment: qHTS Assay for Inhibitors and Substrates of Cytochrome P450 3A4 (AID 884); note: nearly all actives have a fitted effect of over 50% in size; note: potency is the fitted concentration of half-maximal effect
Method in brief: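 20 nM human CYP3A4 with 25 uM Luciferin-PPXE (at KM) in 200 mM KPO4, preincubated 10 min with compound; NADPH regeneration started a 60 min RT reaction. Luciferin detected by luminescence, normalized to 57 uM ketoconazole as full inhibition.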

[3] = biological target: 3',5'-cyclic-AMP phosphodiesterase 4B (Homo sapiens) (UniProt Q07343); experiment: qHTS Assay for Inhibitors of PDE-IV (AID 607; active = well fitted activation curve with a large enough effect in the main read-out, with a control signal flat, not every such curve was filed as active)
Method in brief: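 Cell-based read-out of cAMP via a modified cyclic nucleotide-gated channel and membrane potential dye (535/590 nm) in HEK293 cells expressing PDE4 endogenously. Compounds tested up to 22.9 uM final; 100 uM RO 20-1724 reference.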

[4] = biological target: Cytochrome P450 3A4 (Homo sapiens) (UniProt P08684); experiment: qHTS Assay for Activators of Cytochrome P450 3A4 (AID 885); note: nearly all actives have a fitted effect of over 65% in size
Method in brief: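 Signal was normalized against complete inhibition by 57 uM ketoconazole. The reaction used 20nM CYP3A4 with 25uM Luciferin-PPXE, 10-min compound preincubation and a 60-min NADPH-supported step at RT.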

Chain of Cytochrome P450 3A4 (Homo sapiens) (P08684 whole entry, looked up): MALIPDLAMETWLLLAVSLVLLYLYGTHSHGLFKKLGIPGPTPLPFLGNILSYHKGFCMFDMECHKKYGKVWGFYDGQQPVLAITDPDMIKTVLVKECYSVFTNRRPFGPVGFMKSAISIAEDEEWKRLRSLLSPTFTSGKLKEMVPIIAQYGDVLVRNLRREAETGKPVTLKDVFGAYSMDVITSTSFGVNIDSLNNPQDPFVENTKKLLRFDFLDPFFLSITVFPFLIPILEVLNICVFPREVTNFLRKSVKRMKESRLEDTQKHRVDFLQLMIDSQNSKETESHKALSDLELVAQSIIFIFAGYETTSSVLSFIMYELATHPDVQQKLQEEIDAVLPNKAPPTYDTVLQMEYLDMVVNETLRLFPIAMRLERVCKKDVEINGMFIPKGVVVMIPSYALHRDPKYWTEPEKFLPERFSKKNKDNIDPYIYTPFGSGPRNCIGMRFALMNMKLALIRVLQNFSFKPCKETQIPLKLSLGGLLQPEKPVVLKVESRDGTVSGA
Chain of 3',5'-cyclic-AMP phosphodiesterase 4B (Homo sapiens) (Q07343 whole entry, looked up): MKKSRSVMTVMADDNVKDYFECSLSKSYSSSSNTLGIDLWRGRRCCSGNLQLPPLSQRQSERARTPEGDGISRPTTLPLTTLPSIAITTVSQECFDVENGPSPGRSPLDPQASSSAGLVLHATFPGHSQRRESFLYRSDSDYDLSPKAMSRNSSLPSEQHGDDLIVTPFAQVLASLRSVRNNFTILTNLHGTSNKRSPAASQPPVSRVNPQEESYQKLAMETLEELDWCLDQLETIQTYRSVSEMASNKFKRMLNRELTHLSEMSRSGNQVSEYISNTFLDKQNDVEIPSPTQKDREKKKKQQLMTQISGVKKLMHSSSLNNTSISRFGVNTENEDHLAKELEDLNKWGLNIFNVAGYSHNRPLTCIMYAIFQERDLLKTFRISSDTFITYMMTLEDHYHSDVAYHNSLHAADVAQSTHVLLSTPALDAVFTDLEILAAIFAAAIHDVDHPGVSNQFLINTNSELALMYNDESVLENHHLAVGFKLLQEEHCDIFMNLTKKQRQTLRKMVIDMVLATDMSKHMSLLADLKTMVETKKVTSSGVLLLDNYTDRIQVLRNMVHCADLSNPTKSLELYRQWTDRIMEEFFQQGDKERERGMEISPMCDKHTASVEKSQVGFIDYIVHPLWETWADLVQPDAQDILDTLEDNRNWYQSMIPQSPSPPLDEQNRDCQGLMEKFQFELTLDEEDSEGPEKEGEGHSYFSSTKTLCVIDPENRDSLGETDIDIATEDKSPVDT

COC(=O)N1[C@H](C)C=C[C@]1(Cc1ccccc1)C(=O)OC
outcome [1]: inactive
Potency [2]: inactive

COC(=O)[C@@]1(Cc2ccc(F)cc2)[C@H]2c3cc(C(=O)N4CCCC4)n(Cc4ccc(S(C)(=O)=O)cc4)c3C[C@H]2CN1C(=O)c1ccccc1
outcome [1]: inactive
outcome [3]: inactive
Potency [4]: inactive

Cc1ccc(CNC(=O)C2(CC(C)C)C=CCN2C(=O)c2ccccc2)o1 (stereo unspecified)
outcome [1]: inactive
Potency [2]: 15.8 µM (active)

C[C@H](CO)NC(=O)[C@H](C)[C@H]1C[C@]1(C)[C@H](NC(=O)OCc1ccccc1)c1ccccc1
outcome [1]: inactive
outcome [3]: inactive
Potency [2]: 3.98 µM (active)
Potency [4]: inactive

COC(=O)c1ccc(C(NC(=O)OCc2ccccc2)/C(=C/[C@@H](C)C(=O)N(C)Cc2cccnc2)c2cccnc2)cc1 (stereo partly specified)
outcome [1]: inactive
Potency [2]: 0.631 µM (active)
Potency [4]: inactive

CCCCCCN(C(=O)CCCCCN1C(=O)NC(c2ccc(C3CCCCC3)cc2)C(C(=O)OCc2ccccc2)=C1C)C(C(=O)NCCCC)c1ccc(OCC(=O)OC)c(C(=O)OC)c1 (stereo unspecified)
outcome [1]: inactive
Potency [2]: 2 µM (active)
Potency [4]: inactive

COC(=O)CCCCCN1C(=O)NC(c2ccc(-c3ccccc3)cc2)C(C(=O)OCc2ccccc2)=C1C (stereo unspecified)
outcome [1]: inactive
Potency [2]: inactive

COC(=O)c1ccc(C(NC(=O)OCc2ccccc2)/C(=C/[C@@H](C)C(=O)N(C)Cc2ccccc2)c2cccnc2)cc1 (stereo partly specified)
outcome [1]: inactive
Potency [2]: 2 µM (active)
Potency [4]: inactive

COC(=O)c1ccc(C(NC(=O)OCc2ccccc2)/C(C)=C/[C@@H](C)C(=O)NCCO)cc1 (stereo partly specified)
outcome [1]: inactive
Potency [2]: 2.51 µM (active)
Potency [4]: inactive

C[C@@H]1C=C[C@](Cc2ccccc2)(C(=O)NCC2CC2)N1C(=O)c1ccccc1
outcome [1]: inactive
Potency [2]: 12.6 µM (active)
Potency [4]: inactive

CNC(=O)[C@@]1(Cc2ccccc2)C=C[C@@H](C)N1C(=O)OC
outcome [1]: inactive
Potency [2]: 12.6 µM (active)
Potency [4]: inactive

C[C@H](NC(=O)[C@@H]1C[C@H]1[C@@H](NC(=O)OCc1ccccc1)c1ccccc1)c1ccccc1
outcome [1]: inactive
Potency [2]: 12.6 µM (active)

COC(=O)c1ccc(C(NC(=O)OCc2ccccc2)/C(F)=C/[C@@H](C)C(=O)NCCN2CCOCC2)cc1 (stereo partly specified)
outcome [1]: inactive
Potency [2]: 3.98 µM (active)
Potency [4]: inactive

COCCNC(=O)C1(CC(C)C)C=CCN1C(C)=O (stereo unspecified)
outcome [1]: inactive
Potency [2]: inactive

CC(C)(C)NC(=O)C(c1ccc(I)cc1)N(CCN1CCOCC1)C(=O)CCCNC(=O)c1ccccc1 (stereo unspecified)
outcome [1]: inactive
Potency [2]: 3.98 µM (active)
Potency [4]: inactive

CC(=O)N1CC=CC1(CC(C)C)C(=O)O (stereo unspecified)
outcome [1]: inactive
Potency [2]: inactive

CC1(C)OCC(CSC2=C(SCC3COC(C)(C)O3)C(=O)c3ncccc3C2=O)O1 (stereo unspecified)
outcome [1]: inactive
Potency [2]: 15.8 µM (active)
Potency [4]: inactive

CNC(=O)[C@H](C)/C=C/C(NC(=O)OCc1ccccc1)c1ccc(C(=O)OC)cc1 (stereo partly specified)
outcome [1]: inactive
Potency [2]: 7.94 µM (active)
Potency [4]: inactive

COC(=O)c1ccc(C(NC(=O)OCc2ccccc2)/C(F)=C/[C@@H](C)C(=O)NCc2cc(F)cc(F)c2)cc1 (stereo partly specified)
outcome [1]: inactive
Potency [2]: 3.98 µM (active)
Potency [4]: inactive

CNC(=O)C1(CC(C)C)C=CCN1C(C)=O (stereo unspecified)
outcome [1]: inactive
Potency [2]: inactive

C[C@]1(C(=O)NCCCNc2ncc(C(F)(F)F)cc2Cl)C=C[C@@H](Cc2ccccc2)N1C(=O)c1ccccc1
outcome [1]: inactive
Potency [2]: 3.16 µM (active)
Potency [4]: inactive

COC(=O)c1ccc(C(NC(=O)OCc2ccccc2)/C(C)=C/[C@@H](C)C(=O)NCc2cc(F)cc(F)c2)cc1 (stereo partly specified)
outcome [1]: inactive
Potency [2]: 3.16 µM (active)
Potency [4]: inactive

COC(=O)c1ccc(C(NC(=O)OCc2ccccc2)/C(I)=C/[C@@H](C)C(=O)NCc2ccc(C)o2)cc1 (stereo partly specified)
outcome [1]: inactive
Potency [2]: 10 µM (active)
Potency [4]: inactive

CC1(C(=O)NCc2ccccn2)C=CCN1C(=O)c1ccccc1 (stereo unspecified)
outcome [1]: inactive
Potency [2]: inactive

C[C@]1(C(=O)NCc2cc(F)cc(C(F)(F)F)c2)C=C[C@@H](Cc2ccccc2)N1C(=O)c1ccccc1
outcome [1]: inactive
Potency [2]: 2 µM (active)
Potency [4]: inactive

COC(=O)c1ccc(C(NC(=O)OCc2ccccc2)/C(=C/[C@@H](C)C(=O)NCc2cc(C)on2)c2cccnc2)cc1 (stereo partly specified)
outcome [1]: inactive
Potency [2]: 1.58 µM (active)
Potency [4]: inactive

CN(C)C(=O)[C@H]1C[C@@H]1[C@H](NC(=O)OCc1ccccc1)c1ccccc1
outcome [1]: inactive
Potency [2]: 7.94 µM (active)
Potency [4]: inactive

CC(Cc1ccccc1)C(=O)NCC1CC1 (stereo unspecified)
outcome [1]: inactive
Potency [2]: inactive

CC(=O)N1[C@H](Cc2ccccc2)C=C[C@]1(C)C(=O)NCc1ccccn1
outcome [1]: inactive
Potency [2]: inactive

CCCCCCN(C(=O)CCCCCN1C(=O)NC(c2ccc(-c3ccccc3)cc2)C(C(=O)OCc2ccccc2)=C1C)C(C(=O)NCCCC)c1ccc(-c2ccccc2)cc1 (stereo unspecified)
outcome [1]: inactive
Potency [2]: inactive

CC(=O)N1C2(C=CC1(C)C(=O)NCc1ccc(C)o1)CCCCC2 (stereo unspecified)
outcome [1]: inactive
Potency [2]: inactive

COC(=O)N1[C@H](C)C=C[C@]1(Cc1ccccc1)C(=O)O
outcome [1]: inactive
Potency [2]: inactive

CCCCCCN(C(=O)CCCCCN1C(=O)NC(C2CCCCC2)C(C(=O)OCc2ccccc2)=C1C)C(C(=O)NCCCC)c1ccc(OCC(=O)OC)c(C(=O)OC)c1 (stereo unspecified)
outcome [1]: inactive
Potency [2]: 3.16 µM (active)

— PubChem BioAssay (NCATS)
